# Data taken from the supplement of paper PMC8728848.
# The entries come from a sample that favours the strongest signals as a whole.
# Legend:
# Assay in all cases: glycan array binding signal (z-score within array); higher = stronger binding
# Details in all cases: glycan notation: IUPAC condensed, linker removed
# [1] = target: Gal(b1-4)GlcNAc(b1-3)Gal(b1-4)GlcNAc(b1-3)Gal(b1-4)GlcNAc(b1-3)Gal(b1-4)GlcNAc(b1-2)Man(a1-3)[Gal(b1-4)GlcNAc(b1-3)Gal(b1-4)GlcNAc(b1-3)Gal(b1-4)GlcNAc(b1-3)Gal(b1-4)GlcNAc(b1-2)Man(a1-6)]Man(b1-4)GlcNAc(b1-4)GlcNAc
# Procedure, shortened: (§1)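 Glycan array data came from 3228 arrays in the Consortium for Functional Glycomics database, and only arrays with an available protein sequence were kept. Glycan names were put into IUPAC-condensed notation, and columns mapping to the same glycan were averaged. The binding signal is a within-array Z-score, averaged across arrays of one protein sequence run at different concentrations or buffers and across linkers. A negative Z-score can be read as non-binding.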
# [2] = target: Gal(b1-4)GlcNAc(b1-3)Gal(b1-4)GlcNAc(b1-3)Gal(b1-4)GlcNAc(b1-3)Gal(b1-4)GlcNAc(b1-3)Gal(b1-4)GlcNAc(b1-2)Man(a1-3)[Gal(b1-4)GlcNAc(b1-3)Gal(b1-4)GlcNAc(b1-3)Gal(b1-4)GlcNAc(b1-3)Gal(b1-4)GlcNAc(b1-3)Gal(b1-4)GlcNAc(b1-2)Man(a1-6)]Man(b1-4)GlcNAc(b1-4)GlcNAc
# Procedure, shortened: as §1
# [3] = target: Gal(b1-4)GlcNAc(b1-3)Gal(b1-4)GlcNAc(b1-6)[Gal(b1-3)]GalNAc
# Procedure, shortened: as §1
# [4] = target: Gal(b1-4)GlcNAc(b1-6)[Gal(b1-3)]GalNAc
# Procedure, shortened: as §1
# [5] = target: Gal3S4S(b1-4)GlcNAc
# Procedure, shortened: as §1
# [6] = target: Gal6P(b1-4)GlcNAc
# Procedure, shortened: as §1
# [7] = target: GalNAc4S6S(b1-4)GlcNAc
# Procedure, shortened: as §1
# [8] = target: GlcNAc(b1-2)[GlcNAc(b1-4)]Man(a1-3)[GlcNAc(b1-4)][GlcNAc(b1-2)[GlcNAc(b1-6)]Man(a1-6)]Man(b1-4)GlcNAc(b1-4)[Fuc(a1-6)]GlcNAc
# Procedure, shortened: as §1
# [9] = target: GlcNAc(b1-3)Gal(b1-4)GlcNAc(b1-3)Gal(b1-4)GlcNAc(b1-3)Gal(b1-4)GlcNAc(b1-3)Gal(b1-4)GlcNAc(b1-2)[GlcNAc(b1-3)Gal(b1-4)GlcNAc(b1-3)Gal(b1-4)GlcNAc(b1-3)Gal(b1-4)GlcNAc(b1-3)Gal(b1-4)GlcNAc(b1-6)]Man(a1-6)[GlcNAc(b1-3)Gal(b1-4)GlcNAc(b1-3)Gal(b1-4)GlcNAc(b1-3)Gal(b1-4)GlcNAc(b1-3)Gal(b1-4)GlcNAc(b1-2)Man(a1-3)]Man(b1-4)GlcNAc(b1-4)[Fuc(a1-6)]GlcNAc
# Procedure, shortened: as §1
# [10] = target: GlcNAc(b1-3)Gal(b1-4)GlcNAc(b1-6)[GlcNAc(b1-3)]Gal(b1-4)GlcNAc
# Procedure, shortened: as §1
# [11] = target: GlcNAc(b1-4)Gal(b1-4)GlcNAc
# Procedure, shortened: as §1
# [12] = target: GlcNAc(b1-4)GlcNAc(b1-4)GlcNAc(b1-4)GlcNAc(b1-4)GlcNAc
# Procedure, shortened: as §1
# [13] = target: GlcNAc(b1-4)GlcNAc(b1-4)GlcNAc(b1-4)GlcNAc(b1-4)GlcNAc(b1-4)GlcNAc
# Procedure, shortened: as §1
# [14] = target: GlcNAc(b1-6)GalNAc
# Procedure, shortened: as §1
# [15] = target: Man(a1-2)Man(a1-2)Man(a1-3)Man
# Procedure, shortened: as §1
# [16] = target: Man(a1-3)[Man(a1-6)]Man
# Procedure, shortened: as §1
# [17] = target: Neu5Ac(a2-3)Gal(b1-3)GalNAc(b1-3)Gal(a1-4)Gal(b1-4)Glc
# Procedure, shortened: as §1
# [18] = target: Neu5Ac(a2-3)Gal(b1-3)[Fuc(a1-4)]GlcNAc(b1-3)Gal(b1-3)[Fuc(a1-4)]GlcNAc
# Procedure, shortened: as §1
# [19] = target: Neu5Ac(a2-6)Gal(b1-4)Glc
# Procedure, shortened: as §1
# [20] = target: Neu5Ac(a2-6)Gal(b1-4)GlcNAc
# Procedure, shortened: as §1
# [21] = target: Neu5Ac(a2-6)Gal(b1-4)GlcNAc(b1-2)Man(a1-3)Man(b1-4)GlcNAc(b1-4)GlcNAc
# Procedure, shortened: as §1
# [22] = target: Neu5Ac(a2-6)Gal(b1-4)GlcNAc(b1-2)Man(a1-3)[GlcNAc(b1-2)Man(a1-6)]Man(b1-4)GlcNAc(b1-4)GlcNAc
# Procedure, shortened: as §1
# [23] = target: Neu5Ac(a2-6)Gal(b1-4)GlcNAc(b1-3)Gal(b1-4)GlcNAc(b1-3)[Neu5Ac(a2-6)Gal(b1-4)GlcNAc(b1-3)Gal(b1-4)GlcNAc(b1-6)]GalNAc
# Procedure, shortened: as §1
# [24] = target: Neu5Ac(b2-6)GalNAc
# Procedure, shortened: as §1
# [25] = target: Neu5Gc(a2-6)Gal(b1-4)GlcNAc
# Procedure, shortened: as §1
binder,measurement,setting,value
PX9937I-bfa-538-26-538 (Bacteroides fragilis) (protein) DKLDLSPIDYYGSGSYWKTEAQATAYIDGIHKHLRDAAWQHTITFGELRGGRFITGASSDGMGVSNGDIILQNFDETHTGVSKFGDLFGRITNLNLFIARVTDATYLSDEMKNFYLGEVYGLRAFYYFDLYRIYGGVPLRLTADVVEGVIDPNKLYMARSTPKEVMTQIKSDLNKSMEYFGNMNDFDPYKRGKKVYWSKAATECLMGEVYLWTSKVTTGDDVANPADLTIAKTHLESVLNNYNLKMLDDFSQVFNAKNKANDEIIFAIRFLEGEATNSNGTFTYNVGTGSTKNRYQANGEVFGDALDIQNTGNQTYEYNKAVYQNFDDADTRKEATFIASYNKDGKTGELSLYGTHVRKNIGYVNAQGARVYCGDYIFYRLPWVYLTLAEIANMEGDNAAVAKYINLVRKRAYGNAWDETLYAYPETADFTTNELAILHEKDKEFIQEGQRWWDLRRMTLTKGGTPLVFCKEGSLLGDAPILNKSTEAHKLLWPIEKTMLNKDPALEQTPGYK,glycan array binding signal (z-score),[1],1.43
same,glycan array binding signal (z-score),[2],1.74
same,glycan array binding signal (z-score),[3],3.46
same,glycan array binding signal (z-score),[4],-0.735
same,glycan array binding signal (z-score),[5],0.428
same,glycan array binding signal (z-score),[6],-0.37
same,glycan array binding signal (z-score),[7],-0.708
same,glycan array binding signal (z-score),[8],-0.615
same,glycan array binding signal (z-score),[9],0.041
same,glycan array binding signal (z-score),[10],-0.068
same,glycan array binding signal (z-score),[11],1.65
same,glycan array binding signal (z-score),[12],1.25
same,glycan array binding signal (z-score),[13],-0.198
same,glycan array binding signal (z-score),[14],0.252
same,glycan array binding signal (z-score),[15],0.241
same,glycan array binding signal (z-score),[16],0.95
same,glycan array binding signal (z-score),[17],-1
same,glycan array binding signal (z-score),[18],-1.26
same,glycan array binding signal (z-score),[19],-0.274
same,glycan array binding signal (z-score),[20],-0.419
same,glycan array binding signal (z-score),[21],3.63
same,glycan array binding signal (z-score),[22],-0.591
same,glycan array binding signal (z-score),[23],-0.643
same,glycan array binding signal (z-score),[24],-0.386
same,glycan array binding signal (z-score),[25],-0.339
